Source: PubChem
Many of the other results were omitted from the sample, so hits are more common in it than they were.
Pf Dd2 inh – blocks in vitro growth of P. falciparum Dd2. P. falciparum Dd2 growth, SYBR Green, 72 h. Potency, µM (doses to about 28.9 µM), usual class: inhibitors. 4.3% of 120,000 active; active = well fitted inhibition curve with a large enough effect; note: nearly all actives have a fitted effect of over 65% in size
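Infected erythrocytes (Dd2, 0.3% parasitemia, 2.5% hematocrit final) are added to compound in RPMI-1640/Albumax II medium, grown 72 h at 37C in low oxygen, then lysed with saponin/Triton-X containing SYBR Green and read by fluorescence.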
Large screens that a line does not name were inactive.

CC(C)c1noc(-c2cn(C3CCN(C(=O)C4(c5ccccc5)CC4)C3)nn2)n1 (configuration not stated)	none
O=C(CCC1CCCC1)NCCC1CCN(C(=O)Nc2cc(F)ccc2F)CC1	none
O=C(C1CC1)N1CCC(c2nc(C3CCOCC3)no2)C1 (configuration not stated)	none
O=C(Cc1c[nH]c2ncc(-c3ccncc3)cc12)NCc1cccnc1	Pf Dd2 inh 5µM
COc1ccc(S(=O)(=O)NC[C@H]2C[C@@H]3CCN2C[C@@H]3CN(C)Cc2ccccc2)cc1	Pf Dd2 inh 2µM
COCCOCc1nc(C2CCN(C(=O)Nc3ccccc3)CC2)no1	none
COc1cc(OC)cc(C(=O)N2CCC(c3n[nH]c(=O)n3-c3ccc(C)cc3)CC2)c1	none
NCCCCC(=O)N1CCOc2c(O)cc(-c3csc4ccccc34)cc2C1	Pf Dd2 inh 5µM
O=S(=O)(NC[C@H]1C[C@@H]2CCN1C[C@@H]2CN1CCc2ccccc21)c1ccc(Cl)cc1	none
CC1CCN(C(=O)c2cnn(-c3ccc(Cl)cc3)c2C2CCN(C(=O)OC(C)(C)C)CC2)CC1	none
CN(Cc1cccc(C(F)(F)F)c1)[S+](=O)([O-])c1cccc(C(F)(F)F)c1	none
CCC(=O)N1CCc2c(C(=O)NCCOC)cccc21	none
COc1ccc(CNc2nc3c(S(=O)(=O)c4ccccc4)nnn3c3ccc(Cl)cc23)cc1	none
O=C(O)CCn1ncc2cc(OC3CCN(C(=O)c4cc(F)ccc4Cl)CC3)ccc21	none
Cc1ccc(N2CCN(C(=O)c3ccc4c(c3)N(C)C3CCCCN3C4=O)CC2)cc1 (configuration not stated)	none
COCCNC(=O)[C@@H]1C[C@H](Oc2cccnc2)CN1C(=O)c1ccc(OC)c(F)c1	none
CCCN1CCCC2(Cc3ccccc3CN(C(=O)CCCC(=O)O)C2)C1 (configuration not stated)	none
CCCNC(=O)Cc1ccc(N(Cc2ccc(OC)cc2)C(=O)c2ccco2)cc1	none
CN(C)C(=O)N1CCC2(CC1)CN(C(=O)CCCN)Cc1ccccc1O2	none
Cc1cc(C)cc(OCC(=O)Nc2ccc(-c3nc4ncccc4o3)cc2C)c1	none
COc1ccc(C(=O)N2CCC(Cc3nc(-c4ccccc4)no3)CC2)cc1F	none
CC(C)NC(=O)N[C@H]1C[C@H]2C(=O)NC[C@@H](CCC(=O)N3CCOCC3)N2C1	none
CCCCNC(=O)C1CCCN(C2CCN(Cc3ccncc3)CC2)C1 (configuration not stated)	none
COc1ccc(C(=O)N2Cc3ccccc3CC23CCCN(C(=O)CN)C3)cc1 (configuration not stated)	none
O=C(c1cc(C2CC2)nc2onc(C3CCCNC3)c12)N1CCOCC1 (configuration not stated)	none
COCCOC1CCOC2(CCN(C(=O)Nc3ccccc3)CC2)C1 (configuration not stated)	none
COc1ccc(CNC(=O)N2[C@H]3CC[C@@H]2c2cnc(-c4ccccc4)nc2C3)cc1	Pf Dd2 inh 11µM
COCCN1C(=O)c2ccccc2C(C(=O)NC(C)C)C12CCCCC2 (configuration not stated)	none
COc1ccccc1C(=O)NC[C@@H]1C=C(C)[C@H](CC(=O)N2CCCC2)C[C@H]1C(C)C	Pf Dd2 inh 13µM
NC1CCCCN(Cc2ccc(-c3ccn[nH]3)s2)C1 (configuration not stated)	none
COCCn1ncc(N2CCCC(CC(=O)NCc3cccs3)C2)cc1=O (configuration not stated)	none
COCCNC(=O)C(NC(=O)c1cccs1)C1CCN(C(=O)c2cccs2)CC1 (configuration not stated)	none
COc1ccc(-c2cc([C@H]3CN4CC[C@H]3C[C@@H]4CNC(=O)c3ccc(C)cc3)n(C)n2)cc1OC	none
CCCCC(=O)N1CC(=O)Nc2ccc(F)cc2C1c1ccc(F)cc1 (configuration not stated)	Pf Dd2 inh 7.94µM
CC(=O)N1CC2(CCN(C3COC3)C2)Cc2ccccc21 (configuration not stated)	none
COC(=O)c1ccc(OCC2c3cc(OC)c(OC)cc3CCN2C(=O)c2ccccc2C)cc1 (configuration not stated)	Pf Dd2 inh 11µM
O=C(NC[C@H]1OC[C@@H](NC2CCCC2)[C@@H]1O)C1CCCC1	none
CCOc1ccccc1Nc1sc(C(=O)c2ccccc2)c(N)c1C(=O)Nc1ccccc1	none
O=C1CCN(S(=O)(=O)c2ccccc2)CCCN(C(=O)Cc2ccccc2)CCN1	none
Cc1csc(NC(=O)c2nc3c(o2)CCN(Cc2cccc(F)c2)CC3)n1	none
O=C(Cn1cccc1-c1nc(-c2ccccc2)no1)NCCCc1ccccc1	none
COc1ccc(CCN2CC(NC(=O)Cn3ccc(C)n3)CC2=O)cc1 (configuration not stated)	none
CC(C)=CCn1c(-c2cc(C)oc2C)cn2cc(C(=O)N[C@@H](C)C(N)=O)nc2c1=O	none
Cc1ccccc1Nc1c2c(nc3nncn13)CCC2	none
O=C(N[C@@H]1CCOC[C@H]1OCc1cscn1)c1ccc(N2CCCC2=O)cc1	none
CCc1nc(-c2c3n(c(=O)n(Cc4ccccc4Cl)c2=O)CCCC3)no1	none
COc1ccc(CNC(=O)C2(c3ccc(NC(C)=O)cc3)CCCCC2)cc1	none
CNC(=O)CCn1ncc2cc(OC3CCc4cccc(-c5ccccc5)c43)ccc21 (configuration not stated)	Pf Dd2 inh 2.8µM
c1ccc(CCN2CCNc3cc(NCCN4CCOCC4)ncc3C2)cc1	none
CCC(=O)N1Cc2ccccc2CC2(CCCN(CC3CCNCC3)C2)C1 (configuration not stated)	none
COc1cc2c(cc1OC1CCCC1)NC(=O)C21CCN(c2cc(NC3CC3)ncn2)CC1	none
COc1cccc(Nc2cc3[nH]ccc3c(C(=O)NCc3c(C)cc(C)[nH]c3=O)n2)c1	Pf Dd2 inh 11µM
COc1cc(-c2nc(-c3cccc(Cl)c3)c(-c3ccccc3)[nH]2)cc(OC)c1OC	Pf Dd2 inh 10µM
O=C1COCCN1C1CCN(Cc2cncs2)CC1	none
Cn1ncc(N2CCCC(CC(=O)Nc3ccc(F)cc3F)C2)cc1=O (configuration not stated)	none
CSCC(=O)N1C[C@@H]2C[C@H](C1)c1c(-c3ccc(SC)cc3)ccc(=O)n1C2	none
CC(=O)N(C1CC1)C1CCOC2(CCN(C(=O)Nc3ccccc3F)CC2)C1 (configuration not stated)	none
CCOc1ccc(C(=O)N2CCC3(CCNC(=O)CC3)CC2)cc1	none
O=C1CCCN1CCN1CCOc2c(O)cc(-c3csc4ccccc34)cc2C1	Pf Dd2 inh 11µM
CC(C)NC(=O)NC[C@H]1C[C@@H]2CCN1C[C@@H]2c1cc(-c2ccc3ccccc3c2)nn1C	Pf Dd2 inh 6.3µM
O=C(O)C1=NOC2CN(Cc3ccc(F)c(F)c3F)CC12 (configuration not stated)	none
COc1ccc(-c2cc([C@H]3CN4CC[C@H]3C[C@@H]4CNC(=O)C(C)(C)C)n(C)n2)cc1OC	none
COc1ccccc1CN1Cc2cc(NC(=O)Cc3ccc(F)cc3)ccc2OC(C)C1=O (configuration not stated)	none
Cc1ccccc1CN1CCC(CNc2ncnc3onc(-c4ccc(F)cc4)c23)CC1	Pf Dd2 inh 4µM
Cc1ccc(C(=O)N2CCC(C3CCN(S(C)(=O)=O)CC3)C2)c(=O)[nH]1 (configuration not stated)	none
COc1ccc(-c2noc([C@@H]3CCCN3C(=O)Cc3ccc(F)cc3)n2)cc1OC	none
COc1cc(CNCCc2ccc(F)cc2)ccc1OCC(O)CN1CCSCC1 (configuration not stated)	none
Cn1ccnc1-c1ccc(N2CC[C@](C)(O)[C@@H](O)C2)nn1	none
CCC1c2nccn2CCCN1C(=O)Cc1ccc(OC)cc1 (configuration not stated)	Pf Dd2 inh 7.1µM
COc1cccc([S+](=O)([O-])N2CCCC3(CC(Cc4ccccc4)=NO3)C2)c1 (configuration not stated)	none
O=C1CNc2ccc(C(=O)N3C[C@H](CO)C[C@H](CN4CCCC4)C3)cc2N1	none
COc1ccc2c(c1)CN(C(=O)c1ccnc(Cl)c1)CC[C@H]1COC(=O)N21	none
CCc1nncn1C1CCN(S(=O)(=O)c2cccc(F)c2)CC1	none
COCCOc1ccc(-c2ccnc(OC)c2C#N)cc1	none
